RecA splice inh: Mtb RecA intein splicing inhibition. P9WHJ3. cell-free RecA intein splicing, fluorescence. inhibition, % (concentration not given with the values). actives 0.75% (n = 290,000). AID 2221; in the data active means inhibition above about 30%
GDH-TPI counter: inhibits GDH-TPI coupling enzymes, artifact for Mtb FBA screen; GDH-TPI coupled enzyme counterscreen, NADH absorbance; inhibition, % at 4.8 µM; actives 1.2% (n = 360,000)
Mtb FBA inh: inhibitors of M. tuberculosis fructose-bisphosphate aldolase; P9WQA3; purified M. tuberculosis FBA, fluorescence read-out; inhibition, % at 1 µM; actives 2.3% (n = 360,000); in the data active means inhibition above about 27%
Target sequence (P9WQA3 whole entry, looked up): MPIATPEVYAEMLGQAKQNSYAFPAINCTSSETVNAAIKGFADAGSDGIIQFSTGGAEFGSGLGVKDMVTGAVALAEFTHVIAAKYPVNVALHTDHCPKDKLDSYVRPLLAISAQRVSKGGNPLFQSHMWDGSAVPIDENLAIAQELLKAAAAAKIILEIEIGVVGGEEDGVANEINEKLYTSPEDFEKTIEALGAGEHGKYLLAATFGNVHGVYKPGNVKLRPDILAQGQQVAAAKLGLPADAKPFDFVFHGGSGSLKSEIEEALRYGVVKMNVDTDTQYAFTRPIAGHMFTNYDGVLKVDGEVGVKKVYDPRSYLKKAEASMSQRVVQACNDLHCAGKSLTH
3CLpro inhibitor: SARS-CoV 3CLpro protease inhibition. recombinant SARS-CoV 3CLpro, quenched FRET peptide cleavage. inhibition, % at 6 µM. AID 1706. P0C6X7. actives 0.14% (n = 290,000); in the data active means inhibition above about 12%
CCHF vOTU inh-1: CCHFV vOTU protease inhibition; Pep-AMC fluorescence; inhibition, % at 11.5 µM; actives 0.55% (n = 370,000); AID 651958
VHR inh abs: blocks human VHR1 dual specificity phosphatase; actives 0.52% (n = 290,000); recombinant VHR phosphatase, pNPP absorbance; inhibition, % at 13.3 µM; in the data active means inhibition above about 50%
Target sequence (P51452 whole entry, looked up): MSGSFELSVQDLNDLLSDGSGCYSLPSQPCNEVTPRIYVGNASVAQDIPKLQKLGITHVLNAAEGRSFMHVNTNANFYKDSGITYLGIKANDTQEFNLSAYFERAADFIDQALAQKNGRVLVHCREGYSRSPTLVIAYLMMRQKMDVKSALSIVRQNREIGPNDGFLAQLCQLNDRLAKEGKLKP
CCHF vOTU inh-2: CCHFV vOTU protease inhibition, confirmation; Recombinant CCHFV vOTU, Pep-AMC fluorescence; shares compounds with CCHF vOTU inh-1; actives 17% (n = 1,900); AID 686976; inhibition, % at 11.5 µM
Numbers stand for hits. Compounds with a hit are over-represented: about 4.7% of the library has one in this group of screens. Unless noted, no stated cut-off is given here; in the data, active means inhibition above about 30%; inactive means the rest.

What do the screens show for `CN(CC(=O)Nc1ccc(Cl)c(C(F)(F)F)c1)C(=O)c1ccc(N2CCOCC2)c([N+](=O)[O-])c1`?
RecA splice inh: inactive; GDH-TPI counter: inactive; Mtb FBA inh: inactive; CCHF vOTU inh-1: inactive

How did COC(=O)C1=C(C)N(Cc2cccc(C(F)(F)F)c2)C(=NCc2ccc(OC)cc2)NC1c1cccc(F)c1 (configuration not stated) do in these assays?
CCHF vOTU inh-1: 35.0; CCHF vOTU inh-2: inactive

How did CCOC(=O)c1cc2c(ccn2C)n1Cc1ccccc1C do in these assays?
RecA splice inh: inactive; GDH-TPI counter: inactive; Mtb FBA inh: inactive; 3CLpro inhibitor: inactive; CCHF vOTU inh-1: 31; VHR inh abs: inactive; CCHF vOTU inh-2: 43

Results for COC(=O)c1c(C)[nH]c(C(=O)C(C)OC(=O)C2CC(=O)N(CCc3ccccc3)C2)c1C (configuration not stated) ?
GDH-TPI counter: inactive; Mtb FBA inh: inactive; CCHF vOTU inh-1: 33; CCHF vOTU inh-2: inactive

How did Cn1c(=O)c2c(ncn2CC(=O)OCC(=O)c2ccc(Br)cc2)n(C)c1=O do in these assays?
GDH-TPI counter: inactive; Mtb FBA inh: inactive; CCHF vOTU inh-1: 32.3; CCHF vOTU inh-2: inactive

What do the screens show for `COc1ccccc1CNC(=O)C1CCC(CNS(=O)(=O)c2ccc(C)cc2)CC1` (configuration not stated)?
RecA splice inh: inactive; GDH-TPI counter: inactive; Mtb FBA inh: inactive; 3CLpro inhibitor: inactive; CCHF vOTU inh-1: inactive; VHR inh abs: inactive

Results for CC(=O)N(/N=C1\Sc2ccccc2C1=O)c1cccc(C)c1 ?
RecA splice inh: inactive; GDH-TPI counter: inactive; Mtb FBA inh: inactive; 3CLpro inhibitor: inactive; CCHF vOTU inh-1: 36.4; VHR inh abs: inactive; CCHF vOTU inh-2: 37.0

What do the screens show for `CS/C(=N\S(=O)(=O)c1cccs1)Nc1ccc(Br)cc1F`?
RecA splice inh: inactive; GDH-TPI counter: inactive; Mtb FBA inh: inactive; 3CLpro inhibitor: inactive; CCHF vOTU inh-1: inactive; VHR inh abs: inactive

What do the screens show for `CC1(Cc2ccccc2OC(F)(F)F)C(=O)Nc2ccc(OC(F)(F)F)cc21` (configuration not stated)?
GDH-TPI counter: inactive; Mtb FBA inh: inactive; CCHF vOTU inh-1: 33; CCHF vOTU inh-2: inactive

What do the screens show for `Cc1cc(C)nc(SCC(=O)N(C)CC(=O)Nc2c(Cl)cccc2Cl)n1`?
RecA splice inh: inactive; GDH-TPI counter: inactive; Mtb FBA inh: inactive; CCHF vOTU inh-1: 33.8; CCHF vOTU inh-2: inactive

Results for COc1ccc(C(=O)N/C(=C/c2cccs2)C(=O)NC(C)(C)C)cc1OC ?
RecA splice inh: inactive; GDH-TPI counter: inactive; Mtb FBA inh: inactive; 3CLpro inhibitor: inactive; CCHF vOTU inh-1: inactive; VHR inh abs: inactive

What do the screens show for `CC(=O)c1cccc(NC(=O)COc2ccc3oc(=O)cc(C)c3c2)c1`?
RecA splice inh: inactive; GDH-TPI counter: inactive; Mtb FBA inh: inactive; 3CLpro inhibitor: inactive; CCHF vOTU inh-1: inactive; VHR inh abs: inactive

Results for CCCOc1ccccc1OCC(=O)Nc1cc(Cl)ccc1-n1cncn1 ?
RecA splice inh: inactive; GDH-TPI counter: inactive; Mtb FBA inh: inactive; CCHF vOTU inh-1: 32; CCHF vOTU inh-2: inactive

What do the screens show for `CC(/C=N/NC(=O)c1cc(-c2ccncc2)nc2ccccc12)=C\c1ccco1`?
GDH-TPI counter: inactive; Mtb FBA inh: inactive; 3CLpro inhibitor: inactive; VHR inh abs: inactive

What do the screens show for `COC(=O)C1=C(C)N(C)C(=NCc2ccc(OC)cc2)NC1c1cccc(F)c1` (configuration not stated)?
CCHF vOTU inh-1: inactive

Results for C/C(=N\N=C1\NC(=O)CC(C(=O)O)S1)c1cccs1 (configuration not stated) ?
RecA splice inh: inactive; GDH-TPI counter: inactive; Mtb FBA inh: inactive; 3CLpro inhibitor: inactive; CCHF vOTU inh-1: inactive; VHR inh abs: inactive

Results for COC(=O)C1=C(c2ccc(OC(F)(F)F)cc2)C[C@@H]2CC[C@H]1N2C(=O)NCCOc1ccccc1 ?
GDH-TPI counter: inactive; Mtb FBA inh: inactive; CCHF vOTU inh-1: 30.5; CCHF vOTU inh-2: inactive

What do the screens show for `CSc1ccc(-c2ccc3c(c2)c(Sc2ccccc2)c(-c2ccccc2)n3C)cc1`?
CCHF vOTU inh-1: inactive

What do the screens show for `CC1CCc2cc(F)cc3c(=O)c(C(=O)O)cn1c23` (configuration not stated)?
RecA splice inh: inactive; GDH-TPI counter: inactive; Mtb FBA inh: inactive; 3CLpro inhibitor: inactive; CCHF vOTU inh-1: 31.7; VHR inh abs: inactive; CCHF vOTU inh-2: inactive

How did C=CCNC(=O)c1cccc2c1C(=O)c1ccc(N3CCOCC3)cc1S2(=O)=O do in these assays?
GDH-TPI counter: inactive; Mtb FBA inh: inactive; CCHF vOTU inh-1: 31; CCHF vOTU inh-2: inactive

What do the screens show for `N#C/C(=C\c1ccc(O)cc1)C(=O)N1CCCC1`?
RecA splice inh: inactive; GDH-TPI counter: inactive; Mtb FBA inh: inactive; 3CLpro inhibitor: inactive; CCHF vOTU inh-1: inactive; VHR inh abs: inactive

What do the screens show for `O=C(O)C1=CCC(c2ccc(Cl)c(Cl)c2)N(S(=O)(=O)c2ccc(F)cc2)C1c1cccc(F)c1` (configuration not stated)?
CCHF vOTU inh-1: 37; CCHF vOTU inh-2: inactive

What do the screens show for `CN1c2ccccc2C(C)(C)C12C=Nc1c(cc(N3CCOCC3)c3ccccc13)O2` (configuration not stated)?
RecA splice inh: 46; GDH-TPI counter: inactive; Mtb FBA inh: inactive; 3CLpro inhibitor: inactive; CCHF vOTU inh-1: 102; VHR inh abs: inactive; CCHF vOTU inh-2: inactive

Results for COC(=O)C1=C(C)N(Cc2ccccc2)C(=NCc2cccc(C(F)(F)F)c2)N[C@H]1c1cccc(F)c1 ?
RecA splice inh: inactive; GDH-TPI counter: inactive; Mtb FBA inh: inactive; 3CLpro inhibitor: inactive; CCHF vOTU inh-1: 31.4; VHR inh abs: inactive; CCHF vOTU inh-2: inactive

What do the screens show for `O=C(N/N=C/c1cc(Br)ccc1O)c1cccc(N2CCCC2=O)c1`?
RecA splice inh: inactive; GDH-TPI counter: inactive; Mtb FBA inh: inactive; 3CLpro inhibitor: inactive; CCHF vOTU inh-1: 31.6; VHR inh abs: inactive; CCHF vOTU inh-2: inactive

What do the screens show for `CCN(CC)S(=O)(=O)c1cccc(NC(=O)c2ccc(-n3nc(C)cc3C)cc2)c1`?
RecA splice inh: inactive; GDH-TPI counter: inactive; Mtb FBA inh: inactive; 3CLpro inhibitor: inactive; CCHF vOTU inh-1: inactive; VHR inh abs: inactive

Results for CCN1C(=O)[C@H]2[C@@H](c3ccc(C(F)(F)F)cc3)N[C@]3(CCCN(Cc4ccc(C)cc4)C3=O)[C@H]2C1=O ?
GDH-TPI counter: inactive; Mtb FBA inh: inactive; CCHF vOTU inh-1: inactive

How did CCOC(=O)c1c[nH]n(-c2ccccc2)c1=O do in these assays?
RecA splice inh: inactive; GDH-TPI counter: inactive; Mtb FBA inh: inactive; 3CLpro inhibitor: inactive; CCHF vOTU inh-1: inactive; VHR inh abs: inactive
